Experimental findings from PubChem BioAssay (NCATS) are described below.

The target of assay [1] is Cellular tumor antigen p53 (Homo sapiens) (UniProt P04637). The experiment in a line: Primary qHTS for small molecule compounds that upregulate eGFP-tagged delta133p53alpha (in N-terminal) cells. (AID 2060322). Also: nearly all actives have a fitted effect of over 75% in size. Also: potency is read from the fitted curve at half-maximal effect.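 As to activation: 0% = DMSO vehicle and 100% = reference activator.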 To be noted: NCI-H358 eGFP-delta133p53alpha fluorescence, 24 h; activation: hits give high values. The method in brief:
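NCI-H358 cells pre-induced 24 h with 10 ng/ml doxycycline to express N-terminal eGFP-delta133p53alpha, then dosed 24 h at 37C without doxycycline; fixed, Hoechst-stained, GFP intensity by laser scanning cytometry, normalized to DMSO (0%) and 57.5 uM 5-azacytidine (100%).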
(In general: Quantitative high-throughput screening tests each substance at several concentrations.)

Assay [2] can be described thus: qHTS for Inhibitors of the Aldehyde Dehydrogenase Family (ALDH1A2, ALDH1A3, ALDH2, ALDH3A1) (AID 2061307). Also: nearly all actives have a fitted effect of over 50% in size. As to Potency: test system not described further here; potency is read from the fitted curve at half-maximal effect. The settings on record: ALDH inhibition qHTS; series mostly up to 50.3 µM.
Assay [3] deals with Aldehyde dehydrogenase, mitochondrial (Homo sapiens) (UniProt P05091). The experiment in a line: qHTS for Inhibitors of the Aldehyde Dehydrogenase Family (ALDH2) Primary screen (AID 2061308). Also: nearly all actives have a fitted effect of over 55% in size. Also: potency is read from the fitted curve at half-maximal effect. To be noted: ALDH2 enzyme inhibition qHTS, 1536-well; series mostly up to 56 µM.
Assay [4] has as its target Retinaldehyde dehydrogenase 3 (Homo sapiens) (UniProt P47895). The experiment in a line: qHTS for Inhibitors of the Aldehyde Dehydrogenase Family (ALDH1A3) Confirmatory screens (AID 2061311). Also: nearly all actives have a fitted effect of over 60% in size. Also: potency is read from the fitted curve at half-maximal effect. The settings on record: ALDH inhibition qHTS; series mostly up to 46 µM.
Assay [5] shares this target. The experiment in a line: qHTS for Inhibitors of the Aldehyde Dehydrogenase Family (ALDH1A3) Primary screen (AID 2061315). Also: potency is read from the fitted curve at half-maximal effect. To be noted: ALDH inhibition qHTS; series mostly up to 56 µM.
Assay [6] has the same target. The experiment in a line: qHTS for Inhibitors of the Aldehyde Dehydrogenase Family (ALDH1A3) Validation screen (AID 2061312). Also: nearly all actives have a fitted effect of over 45% in size. Also: potency is read from the fitted curve at half-maximal effect. The settings on record: ALDH1A3 enzyme inhibition qHTS validation, fluorescence; series mostly up to 84.7 µM.
Assay [7] concerns the target Aldehyde dehydrogenase 1A1 (Homo sapiens) (UniProt P00352). The experiment in a line: qHTS for Inhibitors of the Aldehyde Dehydrogenase Family (ALDH1A1) Confirmatory screens (AID 2061316). Also: nearly all actives have a fitted effect of over 65% in size. Also: potency is read from the fitted curve at half-maximal effect. To be noted: ALDH inhibition qHTS; series mostly up to 47.3 µM.
Assay [8] in a line: BET inhibitor-based combinations targeting novel dependencies in MECOM-rearranged (r) AML: SET-2 cell line (AID 2202231).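 Also: plate controls were DMSO treated cells for no effect and wells without cells for full effect; nearly all actives have a fitted effect of over 35% in size.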 To be noted: SET-2 AML cells viability, CellTiter-Glo luminescence, 48 h; viability: hits give low values, concentration not given here. An outline of the steps:
(§1)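 AML cell lines seeded at 500 cells/well, treated with 11-point dose curves for 48 h. Viability by CellTiter-Glo luminescence, normalised to DMSO and empty wells; activity expressed as AUC and per-cell-line Z-transformed AUC.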
Background: Cellular ATP, detected with luciferase, serves as a proxy for viable cell number.

Assay [9] is described as follows: BET inhibitor-based combinations targeting novel dependencies in MECOM-rearranged (r) AML: MV-4-11 cell line (AID 2202233). Also: nearly all actives have a fitted effect of over 45% in size. Also: potency is read from the fitted curve at half-maximal effect. The settings on record: MV-4-11 AML viability, CellTiter-Glo luminescence, 48 h; series mostly up to 46 µM. An outline of the steps:
(§2)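 Cells at 500/well were exposed for 48 hr to MIPE v5.0 drugs as 11-point dose curves. Viability was read by CellTiter-Glo luminescence and normalized to DMSO and empty-well controls. Activity was expressed as AUC and per-cell-line Z-AUC.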

A short description of assay [10]: BET inhibitor-based combinations targeting novel dependencies in MECOM-rearranged (r) AML: HNT-34 cell line (AID 2202234). Also: nearly all actives have a fitted effect of over 35% in size. Also: potency is read from the fitted curve at half-maximal effect. To be noted: HNT-34 AML viability, CellTiter-Glo luminescence, 48 h; series mostly up to 46 µM. An outline of the steps: as §2
Assay [11] can be described thus: BET inhibitor-based combinations targeting novel dependencies in MECOM-rearranged (r) AML: UCSD-AML1 cell line (AID 2202235). Also: nearly all actives have a fitted effect of over 40% in size. Also: potency is read from the fitted curve at half-maximal effect. To be noted: UCSD-AML1 AML cells viability, CellTiter-Glo, 48 h; series mostly up to 46 µM. An outline of the steps: as §2
A short description of assay [12]: BET inhibitor-based combinations targeting novel dependencies in MECOM-rearranged (r) AML: AML-191 cell line (AID 2202236; also: nearly all actives have a fitted effect of over 35% in size; also: potency is read from the fitted curve at half-maximal effect). To be noted: AML-191 viability, CellTiter-Glo luminescence, 48 h; series mostly up to 46 µM. An outline of the steps:
as §1

Assay [13] can be described thus: BET inhibitor-based combinations targeting novel dependencies in MECOM-rearranged (r) AML: AML-194 cell line (AID 2202237;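 also: plate controls were vehicle wells for no effect and wells without cells for full effect; nearly all actives have a fitted effect of over 40% in size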). The settings on record: AML-194 (MECOM-r AML) viability, CellTiter-Glo, 48 h; series mostly up to 46 µM. An outline of the steps: as §1
The target of assay [14] is Retinal dehydrogenase 2 (Homo sapiens) (UniProt O94788). The experiment in a line: qHTS for Inhibitors of the Aldehyde Dehydrogenase Family (ALDH1A2) Confirmation screens (AID 2061314). Also: nearly all actives have a fitted effect of over 65% in size. Also: potency is read from the fitted curve at half-maximal effect. The settings on record: ALDH1A2 enzyme inhibition qHTS confirmation; series mostly up to 45.9 µM.

Where “and” joins values, the source holds several entries; their conditions need not be identical. Equal entries are not always repeated. Results filed as inconclusive are left out. A number with no mark means an inactive call. Calls of active or inactive are those of the source. Calls follow the shape of the dose curve; as a rule, active = well fitted curve in the direction sought with a large enough effect; inconclusive = small, poorly fitted or top-dose-only effect, or another doubt; inactive = no such curve, though single readings can be large; an effect the other way counts as inactive or inconclusive.

Sequence of Cellular tumor antigen p53 (Homo sapiens) (P04637 whole entry, looked up): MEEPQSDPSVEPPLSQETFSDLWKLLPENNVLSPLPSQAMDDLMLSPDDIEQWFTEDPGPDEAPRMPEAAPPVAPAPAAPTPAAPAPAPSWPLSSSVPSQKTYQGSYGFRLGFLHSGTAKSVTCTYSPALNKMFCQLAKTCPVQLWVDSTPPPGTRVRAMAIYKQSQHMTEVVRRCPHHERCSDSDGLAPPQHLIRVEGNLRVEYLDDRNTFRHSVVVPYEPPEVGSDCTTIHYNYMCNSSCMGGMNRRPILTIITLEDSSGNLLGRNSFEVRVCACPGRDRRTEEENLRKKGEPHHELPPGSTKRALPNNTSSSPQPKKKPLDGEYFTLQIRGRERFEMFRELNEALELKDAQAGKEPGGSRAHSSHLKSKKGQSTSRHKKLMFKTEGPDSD

Turning to `O=C(/C=C/c1ccc(O)c(O)c1)O[C@H]1[C@H](OC2CCCCC2O)O[C@H](CO)[C@@H](O)[C@@H]1O` (stereo partly drawn), in assay [1], the activation was 5.36%. Also, the Potency result in assay [2] and in assay [3] was “inactive” throughout. Moreover, in [4], the Potency is 11 µM (active).
As to `C=CC(C)(O)CC/C=C(\C)C1CC=C(C)C(=O)O1` (stereo not drawn), in [1], the activation is -9.82%. The Potency entry in [2] and in [3] was “inactive” in each case. In addition, the Potency in [4] was 22.5 µM (active); in assay [5], 14.1 µM (active).
For the compound `Cc1cc(Nc2ccc(NC(=O)c3ccc(Nc4ccnc5ccccc45)cc3)cc2)nc(N)n1`, in assay [1], the Potency is 10.9 µM (active). The Potency result in [2], in assay [3], in assay [6] and in assay [5] was “inactive” in each case.
For `Cc1nnc(C(=O)NC(C)(C)c2nc(C(=O)NCc3ccc(F)cc3)c(O)c(=O)n2C)o1`, the activation in assay [1] was 12.2% and -3.35% and -11.5%. The Potency in assay [2] was 1.59 µM (active). The Potency result in [3], in [6], in assay [5], in [7], in [9] and in [10] was “inactive” throughout. The Potency entry in assay [11], in assay [12] and in assay [13] was “inactive” in each case. Moreover, the viability in [8] is 118%.
For `Cc1onc(-c2ccccc2)c1C(=O)N[C@@H]1C(=O)N2[C@@H]1SC(C)(C)[C@@H]2C(=O)O`, in assay [1], the activation is -0.333% and 17%. Also, the Potency entry in assay [2], in [3] and in [5] was “inactive” throughout.
As for `S=C(NCc1ccc2c(c1)OCO2)N1CCN(c2ncnc3c2oc2ccccc23)CC1`, the activation in assay [1] is 8.81% and -14.3%. Moreover, the Potency in assay [2] was 1.58 µM (active); in assay [14] it was 11.3 µM (active); in assay [9], 16.6 µM (active). The Potency entry in assay [3], in [6], in assay [5], in assay [7] and in assay [11] was “inactive” throughout.
For `O=C(NCC(=O)N1CCCC1)Nc1ccc2ccccc2c1`, in assay [1], the activation is -2.86%. For the same compound, the Potency in [2] is 5.04 µM (active); in [4], 1.01 µM (active); in assay [6], 3.55 µM (active); in assay [5] it was 2.82 µM (active); in assay [7] it was 7.98 µM (active). For the same compound, in [3], the Potency result was “inactive”.
Consider `C[C@@H]1O[C@@H](O[C@@H]2[C@@H](O)[C@@H](O[C@]3(CO)O[C@H](CO)[C@@H](O)[C@@H]3OC(=O)/C=C/c3ccc(O)cc3)O[C@H](CO)[C@H]2OC(=O)/C=C/c2ccc(O)cc2)[C@H](O)[C@H](O)[C@H]1O[C@@H]1O[C@@H](C)[C@H](O[C@@H]2OC[C@](O)(CO)[C@H]2O)[C@@H](O)[C@H]1O`, for which the activation in assay [1] is -2.68%. Further, the Potency entry in assay [2] and in assay [3] was “inactive” in each case.
Regarding `CC/C=C/C(O)C(O)C1=C(C)C(=O)C2(O1)C(=O)NC(OC)(C(=O)c1ccccc1)C2O` (stereo not drawn), the activation in [1] is 15.3%. For the same compound, the Potency result in assay [2], in assay [3], in assay [14] and in assay [5] was “inactive” in each case.
Consider `Cc1cc(C)c2c(N)c(C(=O)NCc3ccc(Cl)cc3)sc2n1`, for which the activation in assay [1] is 13.4%. Moreover, the Potency is 1.12 µM (active) in assay [2] and 14.2 µM (active) in [7]. Also, the Potency entry in assay [3] and in [5] was “inactive” throughout.
With `CC1CC(=O)[C@]2(O)C(C(=O)OCCc3ccc(O)c(O)c3)=CO[C@@H](O[C@@H]3O[C@H](CO)[C@@H](O)[C@H](O)[C@H]3O)[C@H]12` (stereo partly drawn), the activation in [1] was 6.87%. Also, the Potency result in [2], in [3] and in assay [14] was “inactive” each time. In addition, the Potency in assay [7] is 12.3 µM (active).
`COCC(=O)NC/C=C/c1ccc2ncnc(Nc3ccc(Oc4ccc(C)nc4)c(C)c3)c2c1`: the activation in assay [1] was 0%. Also, the Potency in assay [2] is 7.12 µM (active). Further, the Potency result in [3], in assay [4], in assay [14] and in [5] was “inactive” each time.
In the case of `O=C(O)c1cc(C(F)(F)F)ccc1N1CC[C@H](OCc2ccccn2)C1`, the activation in assay [1] was -17%. In addition, the Potency entry in assay [2], in assay [3], in assay [4], in assay [5] and in [7] was “inactive” in each case.
For the compound `O=C(Nc1ccc(S(=O)(=O)C(F)(F)F)cc1)C1=CCN(c2ncccc2C(F)(F)F)CC1`, the activation in assay [1] is -1.91%. In addition, the Potency result in assay [2] and in assay [5] was “inactive” in each case. Also, in assay [3], the Potency was 25.1 µM (active).
As for `Cc1cc(N2CCOCC2)cc2[nH]c(-c3c(NC[C@@H](O)c4cccc(Cl)c4)cc[nH]c3=O)nc12`, the Potency in [1] is 21.7 µM (active) and 23.9 µM (active); in assay [10], 7.42 µM (active); in assay [11], 296 nM (active); in assay [12], 590 nM (active). Besides, the Potency result in [2], in assay [3], in [6] and in [5] was “inactive” throughout.
Take `CCN(Cc1cc(Nc2nc(C)cn3c(-c4cn[nH]c4)cnc23)sn1)C(C)(C)CO`: the Potency was 16.9 µM (active) in [1], 12.7 µM (active) in assay [4] and 31.8 µM (active) in [14]. Besides, the Potency entry in [2], in assay [3] and in [5] was “inactive” each time.
Consider `COc1c2c(c(C)c3c1C(=O)OC3)OC1(C)CC(O)C34OC(OC)(CC(O)C3(C)C1C2)OC4(C)C` (stereo not drawn), for which the activation in [1] is -9.92%. Further, the Potency entry in [2], in assay [3] and in assay [5] was “inactive” throughout.
Take `CC(O)CCC1C(CO[C@@H]2O[C@H](CO)[C@@H](O)[C@H](O)[C@H]2O)CC(O)CC1(C)C` (stereo partly drawn): the activation in assay [1] is 5.34%. Further, the Potency entry in assay [2], in assay [3] and in assay [14] was “inactive” in each case. For the same compound, the values for the Potency in assay [4] and in assay [5] were 3.92 µM (active) and 6.31 µM (active), respectively.
Regarding `COc1cccc(CNC(=O)Nc2nc(-c3ccncc3)cs2)c1`, the activation in assay [1] was -8.04%. Also, the Potency in assay [2] is 2.01 µM (active); in assay [14], 5.65 µM (active). Moreover, the Potency entry in [3] and in [5] was “inactive” throughout.
As to `N#Cc1ccc2[nH]cc(CCCCN3CCN(c4ccc5oc(C(N)=O)cc5c4)CC3)c2c1`, the activation in assay [1] is 11.5%. The Potency in assay [2] is 2.24 µM (active); in assay [4] it was 15.8 µM (active); in assay [14], 15.8 µM (active). Moreover, the Potency result in [3], in [6] and in assay [5] was “inactive” in each case.
Take `COc1cc(C[C@@]2(O)CO[C@@H](c3ccc(O[C@@H]4O[C@H](CO)[C@@H](O)[C@H](O)[C@H]4O)c(OC)c3)[C@H]2CO)ccc1O`: the activation in assay [1] was -17%. Further, the Potency entry in [3] is “inactive”.

The term viability denotes a read-out of living cells in per cent, often relative to untreated cells.
